Experimental data taken from PubChem BioAssay (Tox21).
Results filed as inconclusive are left out. Active and inactive are the calls of the source. Unless noted, calls follow the shape of the dose curve; as a rule, active = well fitted curve in the direction sought with a large enough effect in the repeat runs; inconclusive = weak or mixed curves; inactive = no such curve, though single readings can be large; an effect the other way counts as inactive or inconclusive.

Experiments:
[1] = qHTS assay to identify small molecule antagonists of the androgen receptor (AR) signaling pathway using the MDA cell line in the presence of 0.5 nM R1881 - cell viability counter screen (AID 1259242); also: nearly all actives have a fitted effect of over 45% in size
Summary of the method: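 MDA-kb2 cells (human breast carcinoma, stably carrying MMTV-luciferase reporter) were exposed to compounds with 0.5 nM R1881 (final) for 16 hr at 37C, 0% CO2; viability then read as live-cell protease fluorescence (CellTiter-Fluor, 30 min) in the same wells.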

[2] = molecular target: Estrogen receptor (Homo sapiens) (UniProt P03372); test: qHTS assay to identify small molecule antagonists of the estrogen receptor alpha (ER-alpha) signaling pathway using the BG1 cell line in the presence of 0.1 nM 17-beta-estradiol (AID 1259244); also: nearly all actives have a fitted effect of over 50% in size; also: potency is read from the fitted curve at half-maximal effect
Chain of Estrogen receptor (Homo sapiens) (P03372 whole entry, looked up): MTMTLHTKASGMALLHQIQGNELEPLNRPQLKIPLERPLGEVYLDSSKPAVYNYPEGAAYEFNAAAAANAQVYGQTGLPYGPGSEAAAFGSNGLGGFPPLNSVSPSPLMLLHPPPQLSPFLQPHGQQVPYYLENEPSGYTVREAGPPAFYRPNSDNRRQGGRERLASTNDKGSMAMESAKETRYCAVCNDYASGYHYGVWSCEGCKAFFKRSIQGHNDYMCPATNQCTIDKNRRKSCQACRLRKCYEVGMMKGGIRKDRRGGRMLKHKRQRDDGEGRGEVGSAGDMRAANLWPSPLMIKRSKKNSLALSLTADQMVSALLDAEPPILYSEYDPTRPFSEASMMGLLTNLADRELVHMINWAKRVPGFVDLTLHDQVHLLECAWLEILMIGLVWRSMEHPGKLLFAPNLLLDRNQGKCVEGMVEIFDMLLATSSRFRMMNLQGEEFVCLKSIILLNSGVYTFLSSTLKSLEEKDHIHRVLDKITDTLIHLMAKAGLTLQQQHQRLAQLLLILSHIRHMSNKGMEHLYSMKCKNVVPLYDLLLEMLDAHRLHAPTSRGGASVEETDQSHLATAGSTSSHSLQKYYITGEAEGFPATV
Summary of the method: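 VM7Luc4E2 cells (endogenous full-length ER-alpha, stable 4xERE-luciferase) were grown 5 days in phenol red-free medium with charcoal-stripped FBS, then exposed 22 h at 37C to compounds plus 0.1 nM (final) 17beta-estradiol; ONE-Glo luminescence read-out.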

[3] = qHTS assay to identify small molecule phospholipidosis (PLD) inducers (AID 1259344; active = well fitted curve in the direction sought with a large enough effect; an effect the other way counts as inactive or inconclusive; also: potency is read from the fitted curve at half-maximal effect)
Summary of the method: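 Fluorescent phospholipid staining (LipidTOX Red) measured by automated microscopy in fixed HepG2 cells after 24 h treatment; nuclei counterstained with Hoechst 33342; amiodarone as reference inducer.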

[4] = qHTS assay to identify small molecule HDAC inhibitors (AID 1259364); also: nearly all actives have a fitted effect of over 45% in size; also: potency is read from the fitted curve at half-maximal effect; as to activity change, negative = inhibition: top concentration of the series differs between compounds
Summary of the method: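 Wild-type HCT-116 cells were plated overnight, exposed to compounds for 2 h at 37 °C, then given HDAC-Glo class I/II luminogenic reagent for 30 min at room temperature before luminescence was read.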

[5] = qHTS assay to identify small molecule HDAC inhibitors - cell viability counter screen (AID 1259365); also: series mostly up to about 92 µM; nearly all actives have a fitted effect of over 50% in size
Summary of the method: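 CellTiter-Glo luminescence (30 min, room temperature) reported viability after a 2 h compound exposure at 37 C. Cells: wild-type HCT-116, 1,500 per well, seeded the night before.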

[6] = qHTS assay to identify small molecule agonists of the sonic hedgehog signaling (Shh) pathway - cell viability counter screen (AID 1259366); also: nearly all actives have a fitted effect of over 50% in size; also: potency is read from the fitted curve at half-maximal effect
Summary of the method: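 Cytotoxicity counter screen: CellTiter-Fluor reagent added after 23 h compound exposure, then 1 h at 37C and fluorescence read. Cells were 3T3 Gli1-Luc, seeded 2,000 per well and dosed 4 h post-plating.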

[7] = qHTS assay to identify small molecule antagonists of the sonic hedgehog signaling (Shh) pathway - cell viability counter screen (AID 1259367); also: nearly all actives have a fitted effect of over 55% in size; also: potency is read from the fitted curve at half-maximal effect
Summary of the method: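 Using CellTiter-Fluor, viability of Gli1-Luc reporter 3T3 cells is read by fluorescence in the wells used for the Shh luciferase assay. Treatment lasts 23 hr with conditioned medium, then reagent 1 hr at 37C.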

[8] = qHTS assay to identify small molecule agonists of the sonic hedgehog signaling (Shh) pathway (AID 1259368; calls by dose curve; also: series mostly up to about 92 µM; nearly all actives have a fitted effect of over 15% in size)
Summary of the method: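 NIH/3T3-derived 3T3Gli1-Luc cells carrying a stably integrated Gli1 response element–firefly luciferase reporter were plated, left 4 hr at 37 C, then given compounds in DMSO for 24 hr. Luminescence was read 30 min after adding luciferase reagent.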

[9] = qHTS assay to identify small molecule antagonists of the sonic hedgehog signaling (Shh) pathway (AID 1259369; calls by dose curve; also: nearly all actives have a fitted effect of over 45% in size; also: potency is read from the fitted curve at half-maximal effect)
Summary of the method: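 NIH/3T3-derived 3T3Gli1-Luc cells with stably integrated Gli1-Luc reporter were preincubated 4hr at 37 C, then given compounds in DMSO plus Shh conditioned medium and incubated 24hr. Firefly luciferase luminescence read after 30min reagent at room temperature.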

[10] = molecular target: Androgen receptor (Homo sapiens) (UniProt P10275); test: qHTS assay to identify small molecule antagonists of the androgen receptor (AR) signaling pathway using the MDA cell line in the presence of 0.5 nM R1881 (AID 1259243); also: nearly all actives have a fitted effect of over 50% in size
Chain of Androgen receptor (Homo sapiens) (P10275 whole entry, looked up): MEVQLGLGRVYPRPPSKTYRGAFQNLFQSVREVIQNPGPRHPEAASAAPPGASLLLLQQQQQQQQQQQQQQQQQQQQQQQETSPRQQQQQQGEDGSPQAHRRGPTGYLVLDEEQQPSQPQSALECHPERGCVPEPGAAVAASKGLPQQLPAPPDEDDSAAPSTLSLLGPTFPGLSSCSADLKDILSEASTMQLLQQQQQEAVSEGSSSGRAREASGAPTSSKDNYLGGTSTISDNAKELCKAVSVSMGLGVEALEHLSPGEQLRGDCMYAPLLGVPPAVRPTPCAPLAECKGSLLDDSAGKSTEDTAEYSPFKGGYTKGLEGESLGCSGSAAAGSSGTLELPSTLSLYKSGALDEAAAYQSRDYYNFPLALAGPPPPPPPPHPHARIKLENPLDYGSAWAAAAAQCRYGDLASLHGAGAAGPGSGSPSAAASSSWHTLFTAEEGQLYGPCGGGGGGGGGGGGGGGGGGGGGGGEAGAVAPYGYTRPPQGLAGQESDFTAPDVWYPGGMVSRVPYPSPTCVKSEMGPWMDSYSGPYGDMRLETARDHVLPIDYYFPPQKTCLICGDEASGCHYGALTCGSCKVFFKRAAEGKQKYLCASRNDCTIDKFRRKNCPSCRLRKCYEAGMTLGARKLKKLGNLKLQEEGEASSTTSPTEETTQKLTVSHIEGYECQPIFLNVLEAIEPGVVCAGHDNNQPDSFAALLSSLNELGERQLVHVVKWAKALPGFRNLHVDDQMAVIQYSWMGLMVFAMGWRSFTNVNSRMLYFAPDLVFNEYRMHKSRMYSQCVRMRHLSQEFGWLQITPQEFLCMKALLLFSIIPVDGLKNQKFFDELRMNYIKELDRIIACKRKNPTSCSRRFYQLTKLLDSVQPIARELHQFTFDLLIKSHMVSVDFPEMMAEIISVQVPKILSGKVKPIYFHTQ
Summary of the method: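 MDA-kb2 human breast carcinoma cells carrying an MMTV-luciferase reporter (AR- and GR-responsive) were plated, rested 5 hr at 37C, dosed with compounds, then stimulated with 0.5 nM R1881 (final) for 16 hr; luminescence was read after ONE-Glo.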
% is scaled to controls: 0 for no effect and ±100 for the full control effect.

COc1ccc(C(=O)NCc2ccc(OCCN(C)C)cc2)cc1OC
inactive: Potency [1] | Potency [2] | Potency [3] | Potency [4] | Potency [5] | Potency [6] | Potency [7] | Potency [8] | Potency [9]

CC12CC3CC(C)(C1)CC(N)(C3)C2
inactive: Potency [1] | Potency [2] | Potency [3] | Potency [4] | Potency [5] | Potency [7] | Potency [8]
active: Potency [9] 16.8 µM

COc1ccc(-c2cc(C(F)F)nn2-c2ccc(S(N)(=O)=O)cc2)cc1F
inactive: Potency [1] | Potency [2] | Potency [3] | Potency [4] | Potency [5] | Potency [6] | Potency [7] | Potency [8]

O=C1[C@@H]2[C@H]3CC[C@H](C3)[C@@H]2C(=O)N1CCCCN1CCN(c2ncccn2)CC1
inactive: Potency [1] | Potency [2] | Potency [3] | Potency [4] | Potency [5] | Potency [6] | Potency [7] | Potency [8] | Potency [9]

CC(C)(C)C(O)/C=C/c1ccc2c(c1)OCO2 (stereo not drawn)
inactive: Potency [1] | Potency [2] | Potency [3] | Potency [4] | Potency [5] | Potency [6] | Potency [7] | Potency [8] | Potency [9]

C=CC(=O)O
inactive: Potency [1] | Potency [2] | Potency [3] | Potency [4] | Potency [5] | Potency [7] | Potency [8] | Potency [9]

CCOC(=O)c1c(N)sc2c1CCN(Cc1ccccc1)C2
active: Potency [2] 29.8 µM | Potency [9] 10.6 µM
inactive: Potency [1] | Potency [3] | Potency [4] | Potency [5] | Potency [6] | Potency [8]

CC(=O)OC(C)C[N+](C)(C)C (stereo not drawn)
inactive: Potency [1] | Potency [2] | Potency [3] | Potency [4] | Potency [5] | Potency [7] | Potency [8]

c1ccc2sc(SSc3nc4ccccc4s3)nc2c1
inactive: viability change, negative = cytotoxic [1] 8.85% [at 19 µM] | activity change, negative = inhibition [2] 1.45% [at 19 µM] | Potency [3] | activity change, negative = inhibition [4] -21.4% [at 19 µM] | activity change, negative = cytotoxicity [5] 0.0537% [at 19 µM] | viability change, negative = cytotoxic [6] 21.7% [at 19 µM] | activity change [8] 1.97% [at 18.9 µM, stronger effect = higher value] | activity change, negative = inhibition [9] 7.11% [at 19 µM]

Cc1ccc(Nc2c(F)cccc2Cl)c(CC(=O)O)c1
inactive: Potency [1] | Potency [2] | Potency [3] | Potency [4] | Potency [5] | Potency [7] | Potency [8] | Potency [9]

O=C(O)c1cc(Cl)cc(Cl)c1O
inactive: Potency [1] | Potency [10] | Potency [5] | Potency [6] | Potency [8]

COc1ccc2nc(S(=O)Cc3ncc(C)c(OC)c3C)[nH]c2c1 (stereo not drawn)
inactive: Potency [1] | Potency [2] | Potency [3] | Potency [4] | Potency [5] | Potency [6] | Potency [7] | Potency [8]

CCCCCCCCCCCC(=O)OCC(O)CO (stereo not drawn)
inactive: Potency [1] | Potency [2] | Potency [3] | Potency [4] | Potency [5] | Potency [6] | Potency [8] | Potency [9]

CC(C)(C(=O)c1cccnc1)c1cccnc1
inactive: Potency [1] | Potency [2] | Potency [3] | Potency [4] | Potency [5] | Potency [6] | Potency [7] | Potency [8]

CCN(CC)CCNC(=O)c1cc(Cl)c(N)cc1OC
inactive: Potency [1] | Potency [2] | Potency [3] | Potency [4] | Potency [5] | Potency [6] | Potency [7] | Potency [8] | Potency [9]

COc1cc(NCc2ccc3nc(N)nc(N)c3c2C)cc(OC)c1OC
inactive: Potency [1] | Potency [2] | Potency [3] | Potency [4] | Potency [5] | Potency [8]
active: Potency [6] 15 µM

N[C@@H](Cc1cc(I)c(O)c(I)c1)C(=O)O
inactive: Potency [1] | Potency [2] | Potency [3] | Potency [4] | Potency [5] | Potency [6] | Potency [8] | Potency [9]

O=c1[nH]c2cc(C(F)(F)F)c(N3CCOCC3)cc2n(CP(=O)(O)O)c1=O
inactive: Potency [1] | Potency [2] | Potency [3] | Potency [4] | Potency [5] | Potency [6] | Potency [7] | Potency [8] | Potency [9]

CC[C@H]1OC(=O)[C@H](C)[C@@H](O[C@H]2C[C@@](C)(OC)[C@@H](O)[C@H](C)O2)[C@H](C)[C@@H](O[C@@H]2O[C@H](C)C[C@H](N(C)C)[C@H]2O)[C@](C)(O)C[C@@H](C)/C(=N\OCOCCOC)[C@H](C)[C@@H](O)[C@]1(C)O
inactive: Potency [1] | Potency [2] | Potency [3] | Potency [4] | Potency [5] | Potency [8]
active: Potency [6] 5.09 µM | Potency [7] 8.07 µM | Potency [9] 12.8 µM

COc1cc(C(C)=O)ccc1OCCCN1CCC(c2noc3cc(F)ccc23)CC1
active: Potency [3] 1 µM
inactive: Potency [1] | Potency [2] | Potency [4] | Potency [5] | Potency [6] | Potency [8]

COc1ccc(CCN(C)CCCN2CCc3cc(OC)c(OC)cc3CC2=O)cc1OC
inactive: Potency [1] | Potency [2] | Potency [3] | Potency [4] | Potency [5] | Potency [7] | Potency [8]

COc1cc(NC(C)CCCN)c2ncccc2c1 (stereo not drawn)
inactive: Potency [1] | Potency [2] | Potency [3] | Potency [4] | Potency [5] | Potency [7] | Potency [8] | Potency [9]

Cc1ccc(S(=O)(=O)NC(=O)NC2CCCCC2)cc1
inactive: Potency [1] | Potency [2] | Potency [3] | Potency [4] | Potency [5] | Potency [6] | Potency [8] | Potency [9]

CC(C)(C)NCC(O)COc1cccc2c1C[C@H](O)[C@H](O)C2 (stereo partly drawn)
inactive: Potency [1] | Potency [2] | Potency [3] | Potency [4] | Potency [5] | Potency [6] | Potency [7] | Potency [8] | Potency [9]

O=C(Nc1ccc(C(=O)O)c(O)c1)c1ccccc1
inactive: Potency [1] | Potency [2] | Potency [3] | Potency [5] | Potency [7] | Potency [8] | Potency [9]
active: Potency [4] 1.68 µM

CCN(CC)CCOc1ccccc1C(=O)CCc1ccccc1
inactive: Potency [1] | Potency [2] | Potency [3] | Potency [4] | Potency [5] | Potency [6] | Potency [7] | Potency [8]
